In PubChem BioAssay:
Where “and” joins values, the source holds several entries; their conditions need not be identical. Equal entries are not always repeated. Calls of active or inactive are those of the source.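 The calls were made as follows, unless noted: active = normalized viability below 100% at a tested concentration; inactive = the rest.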

Assays:
[1] = Wnt pathway potentiators raising nuclear beta-catenin – imaging, WNT3A-conditioned medium, mouse C2C12, NPC library, primary screen (AID 1117326; in the data active = nuclear beta-catenin stimulation mostly above about 4.2%, no sharp cut-off; inactive = mostly below about 10%); conditions: stronger effect = higher value
[2] = stimulators of insulin release from INS-1E, primary screen, cell-based, 5 mM glucose, NPC library (AID 1117329;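 active = compound raises insulin release from rat beta cells at 5 mM glucose, no numeric limit stated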); conditions: rat INS-1E insulin secretion, at 10 µM, stronger effect = higher value
[3] = growth inhibition of GSK3B-pretreated HCT116 cells – cell-based, CellTiter-Glo, 0.2 to 20 µM (AID 1117336;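 active = compounds lowering colon cancer cell viability after pretreatment blocking the GSK3B kinase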); conditions: HCT116 viability after GSK3B inhibitor, at 20 µM, stronger effect = higher value
[4] = inhibition of endothelial tube formation, primary screen, imaging, VEGF stimulated, CD31 staining, tube area, NPC library (AID 1117340;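 active = compound that reduces growth-factor-driven endothelial tube area in a mixed cell culture, no cutoff stated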); conditions: VEGF-stimulated ADSC/ECFC co-culture, at 10 µM, stronger effect = higher value
[5] = GLP1 release stimulators, primary, NCI-H716, NPC library (AID 1117341;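 active = compound raises GLP1 secretion from the human gut endocrine cells, with no numeric limit stated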); conditions: NCI-H716 cells, at 10 µM, stronger effect = higher value
[6] = HCT116 colon cancer cell growth inhibition, primary screen, CellTiter-Glo luminescence, NPC library (AID 1117342;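 active = compounds that lower survival of HCT116 colon cancer cells in the luminescence readout, no numeric limit stated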); conditions: at 20 µM (top of the series)
[7] = reduced SW480 viability measured with CellTiter-Glo, NPC library, primary (AID 1117343;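 active = compounds that lower viability of the colon cancer cells in the luminescence readout, with no numeric limit stated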); conditions: CellTiter-Glo luminescence; at 20 µM (top of the series) unless noted
[8] = NPC library primary testing for decreased DLD-1 cell viability via CellTiter-Glo (AID 1117346;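 active = compounds that lower survival of DLD-1 colon cancer cells in the luminescence readout, no cutoff given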); conditions: DLD-1 viability, CellTiter-Glo luminescence; at 20 µM (top of the series)
[9] = EMT-state selective cytotoxicity in co-culture – imaging, PC-3E GFP, TEM4-18 mCherry, primary screen (AID 1345086;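 active = compounds killing one labelled cell type while sparing the other, by normalised counts and ratio limits, not self-fluorescent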;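 as to all read-outs here: cells exposed to compound for 72 h before imaging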;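 as to red/green cell ratio (normalised): normalised mesenchymal count divided by normalised epithelial count so high means epithelial killing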); conditions: PC-3E GFP / TEM4-18 mCherry co-culture, imaging cell counts, at 1 µM; for red/green cell ratio (normalised): actives lie on both sides, counts scaled to control wells, 1 = unselective
[10] = viability loss with induced miR-34 in A549 – imaging, A549 dox-inducible miR-34, nuclei and caspase counts, primary screen (AID 1347080;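 active = compounds whose cell count with miR-34 switched on is under 0.7 times the count with it off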); conditions: A549 miR-34 inducible, Hoechst nuclei count, 48 h
[11] = MELAS cybrid and Rieske KO viability enhancers – cell-based, MELAS cybrids, Rieske KO mouse fibroblasts, CellTiter-Glo, primary screen (AID 1508586;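 active = mean z-score across replicates of 1.96 or higher in either the MELAS or the Rieske mutant cell line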;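 also: z relative to plate mean and SD of compound and empty wells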); conditions: low glucose
[12] = drug combination growth inhibition, ovarian cancer – cell-based, oncology-focused library, rucaparib conditional, profiling panel (AID 1508598); conditions: patient-derived ovarian cancer cells, CellTiter-Glo viability, 144 h, stronger effect = lower value
[13] = target: NAD(+) hydrolase SARM1 (Homo sapiens) (UniProt Q6SZW1); test: blocking NAD cleavage by SARM1 SAM-TIR – cell lysate, NAD-Glo luminescence (AID 1508614;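 active = compound whose remaining NAD level is above about 45 nM, limit read from the data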;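 also: higher remaining NAD means stronger inhibition of SARM1 NADase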); conditions: SAM-TIR HEK293T lysate NADase, at 1 µM, stronger effect = higher value
[14] = P. berghei load reduction in hepatocytes – cell-based, HepG2, luciferase luminescence, HepG2 viability, primary screen (AID 624349; in the data active = parasite load remaining mostly below about 12%, no sharp cut-off; inactive = mostly above about 10%;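 also: 100% = mean of DMSO negative control wells on the same plate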); conditions: P. berghei liver stage in HepG2, luciferase luminescence, concentration not given here; parasite load remaining: stronger effect = lower value; viability: measured here: HepG2 viability without parasites
[15] = measured here: epithelial PC-3E GFP cell survival
[16] = measured here: mesenchymal TEM4-18 mCherry cell survival
[17] = stronger effect = lower value, cell number ratio, induced over uninduced
[18] = measured here: relative caspase fold change +Dox/-Dox
[19] = measured here: total cells with miR-34 induction, stronger effect = lower value
[20] = measured here: total cells without miR-34 induction
[21] = MELAS cybrid survival, CellTiter-Glo 48 h, stronger effect = higher value
[22] = Rieske KO mouse fibroblast survival, CellTiter-Glo 72 h

Sequence of NAD(+) hydrolase SARM1 (Homo sapiens) (Q6SZW1 whole entry, looked up): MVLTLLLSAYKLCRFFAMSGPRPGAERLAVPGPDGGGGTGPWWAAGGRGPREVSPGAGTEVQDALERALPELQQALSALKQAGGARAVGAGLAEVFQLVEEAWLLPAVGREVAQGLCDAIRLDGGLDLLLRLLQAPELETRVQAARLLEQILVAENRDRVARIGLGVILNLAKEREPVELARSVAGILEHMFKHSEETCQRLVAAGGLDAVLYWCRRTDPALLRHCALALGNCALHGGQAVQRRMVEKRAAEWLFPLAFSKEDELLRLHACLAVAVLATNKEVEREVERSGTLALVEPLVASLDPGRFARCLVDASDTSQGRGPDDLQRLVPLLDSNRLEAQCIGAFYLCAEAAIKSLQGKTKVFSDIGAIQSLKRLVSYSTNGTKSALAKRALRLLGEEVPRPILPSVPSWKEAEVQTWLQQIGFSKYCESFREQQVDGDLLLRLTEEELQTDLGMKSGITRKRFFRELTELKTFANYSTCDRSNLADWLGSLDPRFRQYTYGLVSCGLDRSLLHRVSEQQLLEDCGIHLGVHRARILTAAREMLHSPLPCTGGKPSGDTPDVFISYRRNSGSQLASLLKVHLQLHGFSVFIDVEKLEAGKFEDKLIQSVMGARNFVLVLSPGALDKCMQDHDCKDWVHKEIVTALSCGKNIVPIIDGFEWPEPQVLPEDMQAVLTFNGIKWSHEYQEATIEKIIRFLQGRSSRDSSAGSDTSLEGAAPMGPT

Cc1nc(Nc2ncc(C(=O)Nc3c(C)cccc3Cl)s2)cc(N2CCN(CCO)CC2)n1
inactive: insulin secretion stimulation [2] -0.7% | viability decrease [3] -182% | GLP1 secretion stimulation [5] 2.2% | red/green cell ratio (normalised) [9] 1.54 | fold change [10, 17] 0.896 and 0.9 | viability ([12]; at 0.000305 µM, OCI-C5x cells, with rucaparib 10 µM, 100% = cells with rucaparib alone) 102% | viability ([12]; at 0.000305 µM, OCI-C5x cells, without rucaparib) 117% | viability ([12]; at 0.000305 µM, OCI-P5x cells, with rucaparib 20 µM, 100% = cells with rucaparib alone) 103% | viability ([12]; at 0.00122 µM, OCI-C5x cells, without rucaparib) 114% | viability ([12]; at 0.00488 µM, OCI-C5x cells, with rucaparib 10 µM, 100% = cells with rucaparib alone) 107% | viability ([12]; at 0.00488 µM, OCI-C5x cells, without rucaparib) 108% | remaining NAD [13] 10 nM
active: nuclear beta-catenin stimulation ([1]; at 10 µM) 69.4% | tube area decrease [4] 62.2% | inhibition of viability [6] 69.7% | viability decrease (inhibition) [7] 87.2% | viability decrease (inhibition) [8] 100% | z-score [11, 21] 4.95 | viability ([12]; at 0.000305 µM, OCI-P5x cells, without rucaparib) 98.9% | viability ([12]; at 0.00122 µM, OCI-C5x cells, with rucaparib 10 µM, 100% = cells with rucaparib alone) 99.9% | viability ([12]; at 0.00122 µM, OCI-P5x cells, with rucaparib 20 µM, 100% = cells with rucaparib alone) 54.8% | viability ([12]; at 0.00122 µM, OCI-P5x cells, without rucaparib) 97.2% | viability ([12]; at 0.00488 µM, OCI-P5x cells, with rucaparib 20 µM, 100% = cells with rucaparib alone) 52.6% | viability ([12]; at 0.00488 µM, OCI-P5x cells, without rucaparib) 81.3% | viability ([12]; at 0.0195 µM, OCI-C5x cells, with rucaparib 10 µM, 100% = cells with rucaparib alone) 77.4% | viability ([12]; at 0.0195 µM, OCI-C5x cells, without rucaparib) 87.9% | viability ([12]; at 0.0195 µM, OCI-P5x cells, with rucaparib 20 µM, 100% = cells with rucaparib alone) 27.3% | viability ([12]; at 0.0195 µM, OCI-P5x cells, without rucaparib) 53.6% | viability ([12]; at 0.0781 µM, OCI-C5x cells, with rucaparib 10 µM, 100% = cells with rucaparib alone) 68.4% | viability ([12]; at 0.0781 µM, OCI-C5x cells, without rucaparib) 72.4% | viability ([12]; at 0.0781 µM, OCI-P5x cells, with rucaparib 20 µM, 100% = cells with rucaparib alone) 17% | viability ([12]; at 0.0781 µM, OCI-P5x cells, without rucaparib) 31.8% | viability ([12]; at 0.313 µM, OCI-C5x cells, with rucaparib 10 µM, 100% = cells with rucaparib alone) 69.2% | viability ([12]; at 0.313 µM, OCI-C5x cells, without rucaparib) 71.6% | viability ([12]; at 0.313 µM, OCI-P5x cells, with rucaparib 20 µM, 100% = cells with rucaparib alone) 17% | viability ([12]; at 0.313 µM, OCI-P5x cells, without rucaparib) 28.4% | viability ([12]; at 1.25 µM, OCI-C5x cells, with rucaparib 10 µM, 100% = cells with rucaparib alone) 66.7% | viability ([12]; at 1.25 µM, OCI-C5x cells, without rucaparib) 71.4% | viability ([12]; at 1.25 µM, OCI-P5x cells, with rucaparib 20 µM, 100% = cells with rucaparib alone) 16.6% | viability ([12]; at 1.25 µM, OCI-P5x cells, without rucaparib) 24.3% | viability ([12]; at 5 µM, OCI-C5x cells, with rucaparib 10 µM, 100% = cells with rucaparib alone) 44.6% | viability ([12]; at 5 µM, OCI-C5x cells, without rucaparib) 51.1% | viability ([12]; at 5 µM, OCI-P5x cells, with rucaparib 20 µM, 100% = cells with rucaparib alone) 2.14% | viability ([12]; at 5 µM, OCI-P5x cells, without rucaparib) 10.5%
0.58: normalised cell number [9, 16]
524 and 647: cell count [10, 20]
0.38: normalised cell number [9, 15]
470 and 582: cell count [10, 19]
65.2%: nuclear beta-catenin stimulation ([1]; stimulation, at 2 µM)
0.654 and 0.731: fold change [10, 18]
-1.77: z-score [11, 22]

Cn1c(=O)c2c(ncn2CC2OCCO2)n(C)c1=O
0.98: normalised cell number [9, 16]
112%: viability [14]
0.475 and 1.33: fold change [10, 18]
9320 and 10900: cell count [10, 20]
8400 and 9760: cell count [10, 19]
1.16: normalised cell number [9, 15]
-0.174 and -0.641 and -0.268: z-score [11, 22]
1.1%: nuclear beta-catenin stimulation ([1]; stimulation, at 2 µM)
inactive: parasite load remaining [14] 22.8% | nuclear beta-catenin stimulation ([1]; at 10 µM) 2.7% | insulin secretion stimulation [2] -2.4% | viability decrease [3] -0.95% | tube area decrease [4] -3.4% | GLP1 secretion stimulation [5] -1.2% | inhibition of viability [6] 16.1% | viability decrease (inhibition) [7] 46.8% | viability decrease (inhibition) [8] 11.7% | red/green cell ratio (normalised) [9] 0.85 | fold change [10, 17] 0.901 and 0.895 | z-score [11, 21] -0.299 and -0.511 and 0.326 | remaining NAD [13] 10 nM
